From PubChem BioAssay

Key:
[1] = system: Human papillomavirus type 1a protein E7 (residues 44-93); experiment: HPV1a E7 fragment binders on microarrays, primary screen, biochemical, small-molecule microarray, residues 44-93, 635 nm fluorescence (AID 1108); conditions: small-molecule microarray binding, fluorescence 635 nm; higher = more signal;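 note: E7 fragment applied at 1 µg/mL in TBST for 1 h at 4 C; score combines spot fluorescence with its signal to noise ratio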
[2] = modulators of HCV replicon luciferase signal, primary screen, HCV replication inhibitor project, Huh7 cells, luciferase reporter (AID 1109); conditions: 48 h, higher = more signal;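 note: huh7 hepatoma cells harbouring a luciferase neomycin HCV replicon reporter; luciferase luminescence as measure of HCV replicon replication; test concentration not given here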
[3] = biological target: Left-right determination factor 2 (Homo sapiens) (UniProt O00292); experiment: LEFTY2 binders on small-molecule microarrays, primary screen, biochemical, small-molecule microarray, 635 nm fluorescence scan (AID 1110); conditions: LEFTY2 binding, higher = more signal
[4] = biological target: Calmodulin-1 (Homo sapiens) (UniProt P0DP23); experiment: CALM1 binders on microarrays, EGTA buffer, profiling panel, biochemical, small-molecule microarray, Cy5-labelled CALM1 (AID 1111); conditions: Cy5-CALM1 binding fluorescence, higher = more signal;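 note: labelled calmodulin applied in Tris saline Tween buffer holding calcium plus EGTA and DTT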
[5] = biological target: Calmodulin-1 (Homo sapiens) (UniProt P0DP23); experiment: calcium-bound CALM1 binders on microarrays, profiling panel, artefact control for SMM control-protein annotation, biochemical, small-molecule microarray, Cy5-labelled CALM1, plus calcium (AID 1112); conditions: Cy5-CALM1 binding fluorescence, higher = more signal;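 note: score merges spot fluorescence with signal to noise from triplicate slides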
[6] = small-molecule microarray binders of probe aWnt5a, primary screen, biochemical, biotinylated probe, 635/667 nm fluorescence (AID 1113); conditions: higher = more signal;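 note: score merges 667 nm fluorescence intensity with signal-to-noise per printed feature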
[7] = small-molecule microarray binders of probe aShh, primary screen, biochemical, biotinylated probe, 635/667 nm fluorescence (AID 1114); conditions: higher = more signal;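 note: probe is biotin-labelled aShh protein from a stem cell growth factor screen; measures binding of labelled protein to compounds printed on the slide; score merges feature fluorescence at 667 nm with signal-to-noise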
[8] = small-molecule microarray binders of probe aNog, primary screen, biochemical, biotinylated probe, 635/667 nm fluorescence (AID 1115); conditions: higher = more signal;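 note: probe is biotinylated aNog protein used at 0.15 µg/mL for 1 h at 4 C; z-score combines 667 nm fluorescence of each spot with its signal to noise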
[9] = biological target: Torsin-1A-interacting protein 1 (Homo sapiens) (UniProt Q5JTV8); experiment: LAP1 binders from COS7 cell lysate, primary screen, small-molecule microarray, 635/667 nm fluorescence (AID 1116); conditions: COS7-hLAP1 lysate binding, 635 nm fluorescence, higher = more signal
[10] = biological target: Alpha-bungarotoxin (Bungarus multicinctus) (UniProt P60615); experiment: alpha-bungarotoxin binders on microarray, profiling panel, artefact control for SMM control protein annotation, biochemical, small-molecule microarray, Alexa647 label, 635/667 nm fluorescence (AID 1117); conditions: alpha-BTX-A647 binding fluorescence, higher = more signal
Chain of Alpha-bungarotoxin (Bungarus multicinctus) (P60615 whole entry, looked up): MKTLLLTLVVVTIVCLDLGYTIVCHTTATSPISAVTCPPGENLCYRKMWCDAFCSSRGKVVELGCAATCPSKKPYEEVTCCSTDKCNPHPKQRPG

Chain of Torsin-1A-interacting protein 1 (Homo sapiens) (Q5JTV8 whole entry, looked up): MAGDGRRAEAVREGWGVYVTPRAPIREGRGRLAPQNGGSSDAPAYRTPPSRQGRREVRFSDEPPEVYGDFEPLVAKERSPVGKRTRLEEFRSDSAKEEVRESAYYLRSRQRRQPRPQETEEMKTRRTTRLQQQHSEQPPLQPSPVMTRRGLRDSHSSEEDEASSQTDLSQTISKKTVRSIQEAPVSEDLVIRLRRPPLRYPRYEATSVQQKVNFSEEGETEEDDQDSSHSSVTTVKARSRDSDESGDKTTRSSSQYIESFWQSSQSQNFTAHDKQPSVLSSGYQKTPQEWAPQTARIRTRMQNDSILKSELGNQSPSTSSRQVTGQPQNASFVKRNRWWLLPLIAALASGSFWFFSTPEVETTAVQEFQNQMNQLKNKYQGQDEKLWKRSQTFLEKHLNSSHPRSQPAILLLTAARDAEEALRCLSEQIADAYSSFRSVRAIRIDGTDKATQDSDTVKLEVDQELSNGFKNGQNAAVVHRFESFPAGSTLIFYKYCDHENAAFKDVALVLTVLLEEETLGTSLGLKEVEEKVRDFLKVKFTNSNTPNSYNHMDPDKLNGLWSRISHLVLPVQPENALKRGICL
Chain of Left-right determination factor 2 (Homo sapiens) (O00292 whole entry, looked up): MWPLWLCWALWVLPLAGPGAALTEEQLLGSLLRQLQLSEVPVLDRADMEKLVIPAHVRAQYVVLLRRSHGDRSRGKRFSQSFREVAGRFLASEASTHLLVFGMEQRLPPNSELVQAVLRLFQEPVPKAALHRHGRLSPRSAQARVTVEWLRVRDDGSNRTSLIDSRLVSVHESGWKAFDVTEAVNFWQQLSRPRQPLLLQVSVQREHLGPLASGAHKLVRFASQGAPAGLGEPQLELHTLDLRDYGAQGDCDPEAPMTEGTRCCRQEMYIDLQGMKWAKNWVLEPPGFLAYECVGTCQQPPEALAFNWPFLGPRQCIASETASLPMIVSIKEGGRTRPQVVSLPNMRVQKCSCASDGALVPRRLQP

O=C1NC(=O)C2C1C=CC(C(O)c1ccc(F)cc1)N2Nc1ccc(Cl)cc1Cl (stereo not given)
composite z-score [1]: 0.379
z-score [2]: -0.659
composite z-score [3]: -0.752
composite z-score [4]: 0.805
composite z-score [5]: 1
composite z-score [6]: -0.0403
composite z-score [7]: 0.867
composite z-score [8]: 0.993
composite z-score [9]: 0.68
composite z-score [10]: 0.712

C[N+](C)(C)CCCC[C@@H]1NC(=O)[C@H]2C[C@@H](C(=O)O)[C@@H](c3ccc(O)cc3)N2C1=O
composite z-score [1]: 0.315
z-score [2]: 3.08
composite z-score [3]: 0.436
composite z-score [4]: -0.171
composite z-score [5]: 0.11
composite z-score [6]: -0.147
composite z-score [7]: -0.375
composite z-score [8]: -0.14
composite z-score [9]: 1.74
composite z-score [10]: 0.343

[N-]=[N+]=Nc1ccccc1C[C@@]1(C(=O)NCc2ccccc2)N=C(c2ccc(OCCCO)cc2)O[C@@H]1c1ccccc1
composite z-score [1]: 1.08
z-score [2]: -1.76
composite z-score [3]: 0.262
composite z-score [4]: 1.41
composite z-score [5]: 0.313
composite z-score [6]: 0.534
composite z-score [7]: 0.0326
composite z-score [8]: 2.22
composite z-score [9]: 1.13
composite z-score [10]: 0.39

O=C1c2ccccc2[C@](Cc2ccccc2I)(C(=O)NCCN2CCOCC2)[C@H](c2ccc(CO)cc2)N1Cc1ccccc1C(F)(F)F
composite z-score [1]: 1.4
z-score [2]: -2.44
composite z-score [3]: -0.325
composite z-score [4]: 0.799
composite z-score [5]: 0.492
composite z-score [6]: -0.0721
composite z-score [7]: -0.221
composite z-score [8]: -0.43
composite z-score [9]: 0.598
composite z-score [10]: 0.787

O=C(NC1CC1)[C@@H]1c2ccccc2C(=O)N(C2CCCCC2)[C@H]1c1ccc(CO)cc1
composite z-score [1]: 0.178
z-score [2]: -2.14
composite z-score [3]: 0.0863
composite z-score [4]: 0.576
composite z-score [5]: 0.109
composite z-score [6]: -0.176
composite z-score [7]: -0.321
composite z-score [8]: -0.16
composite z-score [9]: 0.482
composite z-score [10]: 1.5

COc1ccc([Si](C)(C)[C@H]2[C@H](CC(=O)N3CCC[C@H]3CO)O[C@@]3(C(=O)N(C)c4c(Br)cc(C)cc43)[C@@H]2C)cc1
composite z-score [1]: 1.45
z-score [2]: -2
composite z-score [3]: 0.946
composite z-score [4]: 0.783
composite z-score [5]: 0.339
composite z-score [6]: 1.19
composite z-score [7]: 1.28
composite z-score [8]: 0.241
composite z-score [9]: 0.128
composite z-score [10]: 1.26

Cc1ccc(S[C@]2(C(=O)NC(C)C)CC(=O)N(Cc3ccccc3)[C@@H]2c2ccc(CO)cc2)cc1
composite z-score [1]: -0.905
z-score [2]: -1.36
composite z-score [3]: -1.82
composite z-score [4]: -0.0379
composite z-score [5]: 0.175
composite z-score [6]: -0.124
composite z-score [7]: -0.2
composite z-score [8]: 0.0258
composite z-score [9]: -0.142
composite z-score [10]: 0.329

C=C(COC)C(=O)CC[C@@H](OC(=O)c1ccccc1-c1ccccc1C(=O)O)c1ccccc1OCCO
composite z-score [1]: 0.933
z-score [2]: -1.91
composite z-score [3]: 0.585
composite z-score [4]: -0.537
composite z-score [5]: -1.2
composite z-score [6]: -0.232
composite z-score [7]: -0.17
composite z-score [8]: 0.153
composite z-score [9]: 3.7
composite z-score [10]: -0.217

CC(C)c1ccc(NN2C(C(O)C3CCCCC3)C=CC3C(=O)N(c4ccccc4)C(=O)C32)cc1 (stereo not given)
composite z-score [1]: 0.324
z-score [2]: -0.482
composite z-score [3]: 0.176
composite z-score [4]: 2.23
composite z-score [5]: 0.842
composite z-score [6]: 0.0219
composite z-score [7]: -0.144
composite z-score [8]: 0.302
composite z-score [9]: 0.678
composite z-score [10]: 1.9

COCCCNC(=O)[C@@]1(Cc2ccccc2I)c2ccccc2C(=O)N(C2CCCCC2)[C@H]1c1ccc(CO)cc1
composite z-score [1]: 1.13
z-score [2]: -1.45
composite z-score [3]: -0.418
composite z-score [4]: 0.634
composite z-score [5]: 0.305
composite z-score [6]: -0.0061
composite z-score [7]: 0.313
composite z-score [8]: -0.417
composite z-score [9]: 1.57
composite z-score [10]: 1.19
